Data on 9 molecules can be found in PubChem BioAssay (Tox21).

“And” between values parts separate entries of the source, which are not always exact repeats. Equal entries are not always repeated. Results filed as inconclusive are left out. The source made the active and inactive calls. Unless noted, calls come from the whole dose curve; as a rule, active = well fitted curve in the direction sought with a large enough effect in the repeat runs; inconclusive = weak or mixed curves; inactive = no such curve, though single readings can be large; an effect the other way counts as inactive or inconclusive.

Test [1] can be described thus: qHTS assay to identify small molecule antagonists of the thyroid receptor (TR) signaling pathway - cell viability counter screen (AID 743064). Note: nearly all actives have a fitted effect of over 50% in size. Note: potency is the fitted concentration of half-maximal effect. In outline: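 Counter screen for cytotoxicity: compound plus T3 (1 nM final) on GH3.TRE-Luc cells, 23.5 h at 37 °C, then fluorescence viability readout with CellTiter-Fluor.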
Test [2] can be described thus: qHTS assay to identify small molecule antagonists of the thyroid receptor (TR) signaling pathway (AID 743065). Note: nearly all actives have a fitted effect of over 55% in size. Note: potency is the fitted concentration of half-maximal effect. In outline: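 GH3.TRE-Luc rat pituitary cells (two TREs driving luciferase) were dosed with compound, then stimulated with 1 nM T3 (final) for 23.5 h at 37 C. ONE-Glo luminescence was the read-out, with CellTiter-Fluor fluorescence as the cytotoxicity counter-screen.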

Test [3] concerns thyroid hormone receptor (rat, GH3 cells). In words: qHTS assay to identify small molecule agonists of the thyroid receptor (TR) signaling pathway (AID 743066; calls by dose curve). (Quantitative high-throughput screening tests each substance at several concentrations.)
The target in test [4] is Estrogen receptor (Homo sapiens) (UniProt P03372). The test is described as follows: qHTS assay to identify small molecule antagonists of the estrogen receptor alpha (ER-alpha) signaling pathway (AID 743069; active = well fitted curve in the direction sought with a large enough effect in the signal ratio in the repeat runs, not every such curve was filed as active; the % refers to the signal ratio). In outline:
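Beta-lactamase FRET fluorescence is read after 2 hr at room temperature with LiveBLAzer B/G substrate. Before that, ER-alpha-bla HEK293 cells sit 4 hr after plating, then receive compound plus 17beta-estradiol and incubate 18 hr at 37C.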

For test [5] the target is unchanged. The test is described as follows: qHTS assay to identify small molecule agonists of the estrogen receptor alpha (ER-alpha) signaling pathway (AID 743075; calls by dose curve;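 note: HEK293 GripTite cells with ER-alpha and UAS-driven beta-lactamase reporter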).
For test [6] the target is unchanged. The test is described as follows: qHTS assay to identify small molecule agonists of the estrogen receptor alpha (ER-alpha) signaling pathway using the BG1 cell line (AID 743079). Note: nearly all actives have a fitted effect of over 20% in size. Note: potency is the fitted concentration of half-maximal effect.
Test [7] is described as follows: qHTS assay to identify small molecule antagonists of the estrogen receptor alpha (ER-alpha) signaling pathway using the BG1 cell line (AID 743080; calls by dose curve;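 note: BG1 cells stimulated with 17beta-estradiol alongside compound; series mostly up to about 70 µM; nearly all actives have a fitted effect of over 25% in size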). In outline:
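Luminescence from a 4×ERE-luciferase reporter in BG1-Luc-4E2 cells served as read-out. Cells, pre-cultured 5 days in stripped-serum phenol-red-free medium, were exposed to compound with 17beta-estradiol co-stimulation for 21.5 h at 37 C.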

Test [8] in a line: qHTS assay to identify small molecule antagonists of the estrogen receptor alpha (ER-alpha) signaling pathway using the BG1 cell line - cell viability counter screen (AID 743081).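 Note: compound given together with 17beta-estradiol as the ER stimulus; series mostly up to about 70 µM; nearly all actives have a fitted effect of over 45% in size.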
In test [9] the target is Aromatase (Homo sapiens) (UniProt P11511). In words: qHTS assay to identify aromatase inhibitors (AID 743083). Note: series mostly up to about 70 µM; nearly all actives have a fitted effect of over 55% in size.
Test [10] in a line: qHTS assay to identify aromatase inhibitors - cell viability counter screen (AID 743084).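 Note: cells stimulated with testosterone during compound exposure; nearly all actives have a fitted effect of over 55% in size.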
The target of test [11] is Aryl hydrocarbon receptor (Homo sapiens) (UniProt P35869). The test is described as follows: qHTS assay to identify small molecule that activate the aryl hydrocarbon receptor (AhR) signaling pathway (AID 743085).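 For activation: HG2L7.5c1 human HepG2 liver cells with stably integrated DRE-driven firefly reporter; series mostly up to about 70 µM.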 Note: nearly all actives have a fitted effect of over 15% in size. Note: potency is the fitted concentration of half-maximal effect. In outline:
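Measured in HG2L7.5c1 cells: CellTiter-Fluor signal (30 min incubation, 37C) for viability, then luciferase luminescence (30 min, room temperature). Compound contact time was 24 h at 37C, following a 5 h pre-incubation.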

Test [12] is described as follows: qHTS assay to identify small molecule that activate the aryl hydrocarbon receptor (AhR) signaling pathway - cell viability counter screen (AID 743086).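 Note: HepG2 liver cells carrying the AhR DRE luciferase reporter; series mostly up to about 70 µM; nearly all actives have a fitted effect of over 45% in size.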 In outline:
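HepG2-AhR-luc (HG2L7.5c1) cells, 4000/well, treated 24 h at 37 C with compound; viability measured as CellTiter-Fluor fluorescence after 30 min in the same wells as the luciferase read.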

The target in test [13] is Peroxisome proliferator-activated receptor gamma (Homo sapiens) (UniProt P37231). The test is described as follows: qHTS assay to identify small molecule agonists of the peroxisome proliferator-activated receptor gamma (PPARg) signaling pathway (AID 743094; active = well fitted activation curve with a large enough effect in the signal ratio in the repeat runs, not every such curve was filed as active; the % refers to the signal ratio). In outline: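 HEK293H PPARg-bla cells, 5 h settle at 37C/5% CO2; compound (DMSO) 17 h, 37C; B/G FRET substrate 1 h RT; fluorescence intensity read-out. qHTS format.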

A short description of test [14]: qHTS assay to identify small molecule antagonists of the peroxisome proliferator-activated receptor gamma (PPARg) signaling pathway - cell viability counter screen (AID 743194). Note: nearly all actives have a fitted effect of over 55% in size. In outline:
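Cytotoxicity counter screen in PPARg-bla HEK293H cells, same wells as reporter assay. Compounds plus 50 nM rosiglitazone (final) for 17 h at 37 C, then viability read by CellTiter-Glo luminescence.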

The nature of test [15]: qHTS assay for small molecule agonists of the antioxidant response element (ARE) signaling pathway (AID 743202; active = well fitted activation curve with a large enough effect in the signal ratio in the repeat runs, not every such curve was filed as active; the % refers to the signal ratio). In outline:
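HepG2 ARE-bla reporter line, 2,000 cells/well; 5 h preincubation 37 C/5% CO2; compound (DMSO) 16 h 37 C; B/G FRET substrate 2 h RT; fluorescence intensity.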

The nature of test [16]: qHTS assay for small molecule agonists of the antioxidant response element (ARE) signaling pathway - cell viability counter screen (AID 743203; calls by dose curve; note: nearly all actives have a fitted effect of over 55% in size). In outline:
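Luminescence read-out (CellTiter-Glo, 30 min at room temperature) measured cell viability in the same wells as the ARE beta-lactamase reporter. HepG2 ARE-bla cells were treated with compounds for 16 hrs at 37C/5% CO2.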

Test [17] in a line: qHTS assay for small molecule activators of the heat shock response signaling pathway - cell viability counter screen (AID 743209). Note: nearly all actives have a fitted effect of over 50% in size. In outline: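 HSE-bla HeLa; 1500 cells/well; overnight 37 C, 5% CO2; compound 5 h 37 C; LiveBLAzer B/G substrate 2.5 h RT; CellTiter-Glo 30 min RT; luminescence.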
Test [18] in a line: qHTS assay for small molecule activators of the heat shock response signaling pathway (AID 743210; active = well fitted activation curve with a large enough effect in the signal ratio in the repeat runs, with a control signal flat, not every such curve was filed as active; the % refers to the signal ratio; note: series mostly up to about 63 µM). In outline: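 Beta-lactamase reporter read-out: FRET substrate fluorescence after 2.5 h at RT, following 5 h compound treatment at 37 C of HeLa cells carrying HSE-driven bla reporter; quantitative HTS format.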
The nature of test [19]: qHTS assay to identify small molecule antagonists of the estrogen receptor alpha (ER-alpha) signaling pathway - cell viability counter screen (AID 743074; calls by dose curve;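 note: HEK293 cells carrying ER-alpha-UAS-bla reporter stimulated with 17beta-estradiol; nearly all actives have a fitted effect of over 45% in size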).
Test [20] addresses Peroxisome proliferator-activated receptor gamma (Homo sapiens) (UniProt P37231). In words: qHTS assay to identify small molecule antagonists of the peroxisome proliferator-activated receptor gamma (PPARg) signaling pathway (AID 743191; calls by dose curve; note: series mostly up to about 63 µM; nearly all actives have a fitted effect of over 30% in size). In outline:
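GeneBLAzer PPARg UAS-bla HEK293H cells, 5 h post-plating, exposed to compounds 17 h at 37C. LiveBLAzer B/G FRET substrate added for 1 h at room temperature; beta-lactamase reporter read by fluorescence intensity.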

Sequence of Estrogen receptor (Homo sapiens) (P03372 whole entry, looked up): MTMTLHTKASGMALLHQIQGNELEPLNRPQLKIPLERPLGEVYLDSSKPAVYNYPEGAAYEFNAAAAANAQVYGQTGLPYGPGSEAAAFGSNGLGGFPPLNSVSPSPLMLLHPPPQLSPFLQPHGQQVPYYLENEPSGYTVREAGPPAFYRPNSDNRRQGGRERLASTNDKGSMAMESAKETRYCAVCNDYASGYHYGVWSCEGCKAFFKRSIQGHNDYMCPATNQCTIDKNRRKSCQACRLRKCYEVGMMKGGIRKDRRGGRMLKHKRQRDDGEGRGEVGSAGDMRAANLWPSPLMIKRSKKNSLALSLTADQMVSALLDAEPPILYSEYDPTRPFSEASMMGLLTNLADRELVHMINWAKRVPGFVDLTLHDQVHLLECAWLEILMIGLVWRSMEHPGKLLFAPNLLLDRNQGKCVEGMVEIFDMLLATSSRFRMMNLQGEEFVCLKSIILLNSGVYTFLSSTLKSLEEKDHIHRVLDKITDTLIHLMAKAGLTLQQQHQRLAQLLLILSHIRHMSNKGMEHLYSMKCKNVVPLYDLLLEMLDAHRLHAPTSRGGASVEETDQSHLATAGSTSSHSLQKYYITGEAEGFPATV
Sequence of Aryl hydrocarbon receptor (Homo sapiens) (P35869 whole entry, looked up): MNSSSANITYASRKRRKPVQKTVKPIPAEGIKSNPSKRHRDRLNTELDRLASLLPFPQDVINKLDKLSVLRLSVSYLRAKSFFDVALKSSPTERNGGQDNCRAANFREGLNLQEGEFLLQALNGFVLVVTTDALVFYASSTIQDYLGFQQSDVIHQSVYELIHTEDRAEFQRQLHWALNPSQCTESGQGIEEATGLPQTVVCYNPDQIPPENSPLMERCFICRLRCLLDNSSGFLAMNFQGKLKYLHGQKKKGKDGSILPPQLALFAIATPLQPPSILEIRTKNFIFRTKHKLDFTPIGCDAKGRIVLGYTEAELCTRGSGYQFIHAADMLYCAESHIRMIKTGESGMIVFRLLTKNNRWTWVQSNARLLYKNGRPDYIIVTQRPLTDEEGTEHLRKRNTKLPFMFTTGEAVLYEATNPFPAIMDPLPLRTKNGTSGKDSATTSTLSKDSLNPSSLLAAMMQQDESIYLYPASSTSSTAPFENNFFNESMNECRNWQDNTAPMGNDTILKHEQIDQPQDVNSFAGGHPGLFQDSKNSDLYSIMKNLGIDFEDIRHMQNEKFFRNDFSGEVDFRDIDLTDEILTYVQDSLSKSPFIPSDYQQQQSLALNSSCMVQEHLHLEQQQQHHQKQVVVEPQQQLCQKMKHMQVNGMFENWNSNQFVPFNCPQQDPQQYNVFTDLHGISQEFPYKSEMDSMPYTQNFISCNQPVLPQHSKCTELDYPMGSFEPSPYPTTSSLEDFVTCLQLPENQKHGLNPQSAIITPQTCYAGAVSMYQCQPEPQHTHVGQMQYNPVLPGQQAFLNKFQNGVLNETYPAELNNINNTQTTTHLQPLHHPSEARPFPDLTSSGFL
Sequence of Aromatase (Homo sapiens) (P11511 whole entry, looked up): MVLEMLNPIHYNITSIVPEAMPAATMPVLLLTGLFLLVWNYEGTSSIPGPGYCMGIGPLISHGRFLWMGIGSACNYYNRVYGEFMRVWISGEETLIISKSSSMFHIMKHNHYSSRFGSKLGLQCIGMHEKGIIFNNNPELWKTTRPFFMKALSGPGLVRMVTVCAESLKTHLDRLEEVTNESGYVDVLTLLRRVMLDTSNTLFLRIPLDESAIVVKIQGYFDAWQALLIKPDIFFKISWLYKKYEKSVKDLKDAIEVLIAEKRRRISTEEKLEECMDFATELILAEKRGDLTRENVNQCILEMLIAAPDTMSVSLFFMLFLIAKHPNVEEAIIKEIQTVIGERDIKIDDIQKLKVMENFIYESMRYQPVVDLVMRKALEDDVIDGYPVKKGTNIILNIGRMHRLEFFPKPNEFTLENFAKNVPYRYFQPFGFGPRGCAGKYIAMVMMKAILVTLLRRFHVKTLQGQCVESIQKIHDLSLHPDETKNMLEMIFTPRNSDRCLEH
Sequence of Peroxisome proliferator-activated receptor gamma (Homo sapiens) (P37231 whole entry, looked up): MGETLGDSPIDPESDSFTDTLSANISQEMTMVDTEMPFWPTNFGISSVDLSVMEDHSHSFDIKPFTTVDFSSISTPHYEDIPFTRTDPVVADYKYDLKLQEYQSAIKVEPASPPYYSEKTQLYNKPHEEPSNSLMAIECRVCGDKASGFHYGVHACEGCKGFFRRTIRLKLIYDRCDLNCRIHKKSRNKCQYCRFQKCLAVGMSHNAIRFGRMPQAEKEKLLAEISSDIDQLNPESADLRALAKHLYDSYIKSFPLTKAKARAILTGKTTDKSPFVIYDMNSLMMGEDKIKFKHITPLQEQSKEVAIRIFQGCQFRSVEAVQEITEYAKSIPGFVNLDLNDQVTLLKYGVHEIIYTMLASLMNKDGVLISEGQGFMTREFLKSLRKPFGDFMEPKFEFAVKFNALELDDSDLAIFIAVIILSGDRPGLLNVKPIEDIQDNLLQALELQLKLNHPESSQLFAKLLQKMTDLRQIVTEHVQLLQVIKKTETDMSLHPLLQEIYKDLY

Take `CC(=O)c1ccccc1O`: the Potency result in test [1], in [2], in test [5], in test [6], in test [8] and in test [9] was “inactive” each time. Besides, the Potency entry in [10], in test [11], in test [12], in [15] and in [16] was “inactive” each time. The outcome in test [3], in test [4], in [7], in test [13], in test [14] and in test [17] was inactive. Also, the call in test [18] was inactive.
As to `CCC(=O)OC(C)c1ccccc1` (centres undefined), the Potency entry in test [1], in test [2], in test [5], in test [6], in test [8] and in [9] was “inactive” in each case. Moreover, the Potency result in [10], in [11], in test [12], in test [20], in test [15] and in test [16] was “inactive” each time. Moreover, the result in [3], in test [4], in [19], in test [7], in [14] and in [17] was inactive. Besides, the result in test [18] was inactive.
As for `CCOC(=O)C(=O)OCC`, the Potency entry in test [1], in [2], in [5], in [6], in test [8] and in test [9] was “inactive” in each case. In addition, the Potency entry in test [12], in test [20], in [15] and in test [16] was “inactive” each time. Further, the molecule was classed as inactive in test [3], in test [4], in test [19], in [7], in test [13] and in [17]. In test [18], the outcome was inactive.
Regarding `Cc1nc2c([nH]1)c(=O)n(C)c(=O)n2Cc1ccco1`, the Potency result in test [1], in [2], in test [5], in [6], in [8] and in [9] was “inactive” throughout. Also, the Potency result in test [10], in [12] and in test [16] was “inactive” throughout. The call in [3], in test [4], in test [19], in test [14], in test [17] and in test [18] was inactive.
For `CN1CCC(=C2c3ccccc3CC(=O)c3sccc32)CC1`, the Potency in [1] was 15 µM (active); in [2], 23.7 µM (active). In addition, the outcome in test [3], in [4], in test [19], in test [7], in test [14] and in test [17] was inactive. The molecule was called inactive in test [18]. Besides, the Potency result in test [5], in test [6], in [9], in test [10], in test [11] and in [12] was “inactive” in each case. Also, the Potency entry in [20] and in [16] was “inactive” throughout.
In the case of `O=c1cc(-c2ccccc2)oc2ccccc12`, the Potency entry in [1], in test [2], in test [8], in test [10], in [12] and in test [16] was “inactive” throughout. The molecule was called inactive in test [3], in [4], in test [19], in test [13], in test [14] and in test [17]. The molecule was classed as inactive in [18]. In addition, the Potency in test [6] is 2.43 µM (active) and 3.95 µM (active); in test [11], 24.3 µM (active) and 5.91 µM (active).
Turning to `C=C(C)CS(=O)(=O)O`, the Potency entry in test [1], in test [2], in [5], in test [6], in test [8] and in test [9] was “inactive” in each case. Also, the Potency result in test [10], in [11], in test [12], in test [20] and in test [16] was “inactive” throughout. Moreover, the outcome in test [3], in [4], in test [19], in test [7], in [14] and in [17] was inactive. Also, the call in [18] was inactive.
For the molecule `CC(C[N+](C)(C)C)OC(N)=O` (centres undefined), the Potency result in test [1], in test [2], in test [5], in test [6], in test [8] and in test [9] was “inactive” throughout. The Potency entry in test [10], in test [11], in [12], in [20], in [15] and in test [16] was “inactive” in each case. For the same molecule, the molecule was called inactive in [3], in test [4], in [19], in test [7], in [17] and in test [18].
With `O=[N+]([O-])c1ccc(F)cc1F`, the Potency result in test [1], in test [2], in test [5], in test [6], in test [8] and in test [9] was “inactive” each time. In addition, the Potency result in [10], in test [11], in test [12] and in test [16] was “inactive” in each case. Besides, the molecule was classed as inactive in [3], in [4], in test [19], in test [7], in [14] and in [17]. Moreover, the molecule was classed as inactive in test [18].
